Compound activity (PubChem)
BaF3 parental: counter-screen for JAK2V617F inhibitors: parental Ba/F3 viability inhibitors | CellTiter-Glo ATP luminescence | inhibition, % at 5.6 µM | hit rate 1.1% among 220,000 | AID 1486;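 active means inhibition above a per-campaign cutoff, the mean inhibition of all tested compounds plus 3 SD, cut at about 27% in these data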
Ba/F3 V617F tox: lowers viability of Ba/F3 cells expressing EpoR and JAK2V617F | ATP luminescence | inhibition, % at 5.6 µM | hit rate 1.1% among 220,000;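 active means inhibition above the campaign mean plus 3 SD over all tested compounds, cut at about 24% in these data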;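 further: cytokine-independent growth of Ba/F3 cells driven by EpoR plus mutant JAK2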
IEC-6 tox: kills IEC-6 intestinal cells in KLF5 counter-screen | IEC-6 cytotoxicity, luminescence viability | inhibition, % at 5 µM | hit rate 0.78% among 290,000 | AID 1825
KLF5 inhibitor: kruppel-like factor 5 inhibition | DLD-1 KLF5 promoter-luciferase reporter, luminescence | inhibition, % at 5 µM | hit rate 0.23% among 290,000;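 active means inhibition above a per-plate limit of that plate's mean compound inhibition plus 3 SD, cut at about 60% in these data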;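 further: higher means less KLF5 promoter-driven luciferase light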
APP transl inh: APP translation inhibition. inhibition, % at 2 µM. hit rate 0.82% among 190,000. SH-SY5Y APP 5'UTR-luciferase reporter, luminescence. AID 1285;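 active means inhibition above a set limit, derived from the sample mean plus 3 SD, cut at about 45% in these data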
IEC-6 tox confirm: confirmation of cytotoxic compounds in rat IEC-6 intestinal epithelial cells. shares compounds with IEC-6 tox. IEC-6 rat intestinal epithelial viability, luminescence. inhibition, % at 5 µM. hit rate 63% among 1,900
A number is an active result; i = inactive; nt = no result given. This is a sample that favours compounds with a hit; in the whole collection about 1.8% have one here. Unless noted, no stated cut-off is given here; in the data, active means inhibition above about 22%; inactive means the rest.

SMILES | BaF3 parental | Ba/F3 V617F tox | IEC-6 tox | KLF5 inhibitor | APP transl inh | IEC-6 tox confirm
CC(C)NC1=C(Cl)C(=O)c2ccccc2C1=O | i | i | 44 | i | i | i
Cc1cccc(N2C(=O)C(O)=C(C(=O)c3cccs3)C2c2ccc(Cl)cc2)n1 (stereo not drawn) | i | i | i | i | nt | nt
CCOC(=O)Cn1c2c(c(=N)c3c1CCC3)CCCC2 | i | i | i | i | i | nt
CCOC(=O)CNC(=O)Cn1cnc2c(oc3ccccc32)c1=O | nt | nt | i | i | nt | nt
OCCC1CN(CCCc2ccccc2)CCN1Cc1ccccc1 (stereo not drawn) | i | i | 23 | i | nt | i
Cc1cccc(N2CCN(C(=O)c3ccc(NC4=NC5CS(=O)(=O)CC5S4)cc3)CC2C)c1 (stereo not drawn) | nt | nt | i | i | nt | nt
Cc1cc(NC(=O)c2cc(-c3ccncc3)nc3c(C)cccc23)no1 | 50 | 41 | 60 | i | 84 | 44
CC1CC(C)(C)Nc2ccc(OC(=O)c3ccco3)cc21 (stereo not drawn) | i | i | i | i | i | nt
Cc1cc(C(=O)Nc2nc3ccc(Cl)cc3s2)nn1C | i | i | i | i | nt | nt
Cc1cc(C)n(-c2nc3ccccc3c(=O)n2OCC#N)n1 | nt | nt | 86 | i | nt | 52
COc1ccccc1C1CC(c2ccco2)=NN1S(C)(=O)=O (stereo not drawn) | i | i | i | i | i | nt
O=C(NNC(=S)Nc1ccc(F)cc1)c1ccccc1OC(F)F | i | i | i | i | i | nt
CCCN(CCC)CCCNC(=O)c1cc2c(=O)n(CC)c3ccccc3c2s1 | nt | nt | 22 | i | nt | i
O=C(NCCCCNC(=O)c1ccc(Cl)s1)c1ccc(Cl)s1 | i | i | i | i | i | nt
O=[N+]([O-])c1cc(CN2CCCC2)c2cccnc2c1O | i | i | i | i | i | nt
CC(C)Cc1ccc(C(C)C(N)=NCCc2ccccc2)cc1 (stereo not drawn) | nt | nt | 64 | i | nt | 99
COc1ccc(OCc2cc(C(=O)NC(C)Cn3cncn3)no2)c(Cl)c1 (stereo not drawn) | nt | nt | i | i | nt | nt
Cc1ccc(S(=O)(=O)Nc2ccc3c4c(cccc24)CC3)c(C)c1 | i | i | 26 | i | i | 39
COC(=O)c1ccc(NC(=O)Cn2c(-c3nonc3N)nc3ccccc32)cc1 | i | i | i | i | i | nt
COc1ccc(C(=O)NC2CCCc3ccccc32)cc1[N+](=O)[O-] (stereo not drawn) | nt | nt | 36 | i | nt | i
CC(C)(C)C(=O)Cn1ncc(Br)c(Br)c1=O | i | i | 29 | i | 94 | i
CCN1CCN(c2nc(Nc3ccccc3F)nc(N)c2[N+](=O)[O-])CC1 | i | i | i | i | nt | nt
CCN1CCN(Cc2ccc(NC(=O)c3ccc(C)c(NC(=O)C(=O)c4c[nH]c5ccccc45)c3)cc2C(F)(F)F)CC1 | nt | nt | 55 | i | nt | i
CC(C)[C@H](NC(=O)c1cc2cc(Cl)ccc2n1C)C(=O)N[C@@H](C(=O)O)c1ccccc1 | nt | nt | i | i | nt | nt
CCc1cc(C(=O)NC2CCCc3c2cnn3-c2cccc(C)c2C)n(C)n1 (stereo not drawn) | nt | nt | 31 | i | nt | 25
SMILES | BaF3 parental | Ba/F3 V617F tox | IEC-6 tox | KLF5 inhibitor | APP transl inh | IEC-6 tox confirm
Nc1ccc(S(=O)(=O)c2ccccc2)nc1 | nt | nt | i | i | nt | nt
COc1cc(-c2noc(C)c2C#Cc2ccc(N)cc2)cc(OC)c1OC | nt | nt | 87 | i | nt | 64
NS(=O)(=O)c1ccc(CCNC(=O)COC(=O)Cc2c(F)cccc2Cl)cc1 | nt | nt | i | i | nt | nt
C=CCOc1ccc(CNCC2CCCO2)cc1 (stereo not drawn) | nt | nt | i | i | nt | nt
CCCn1c(CN2CCN(C(=O)OCC)CC2)nc2cc(NC(=O)CC)ccc21 | nt | nt | 53 | i | nt | 24
CCN(CC)c1nc2c(c(=O)[nH]c(=O)n2C)n1CCCc1ccccc1 | nt | nt | i | i | nt | nt
CC(NS(=O)(=O)c1c(N)n(C)c(=O)n(C)c1=O)c1ccccc1 (stereo not drawn) | nt | nt | i | i | nt | nt
Cc1cccc(N2CCN(S(=O)(=O)c3cc(-c4cc(C)no4)ccc3C)CC2C)c1 (stereo not drawn) | nt | nt | 50 | i | nt | 32
Cc1sc2nc(-c3ccncc3)[nH]c(=O)c2c1-c1ccccc1 | i | i | i | i | i | nt
Cc1ccc(NC(=S)NNC(=O)c2ccccc2OC(F)F)cc1 | 41 | 26 | 28 | i | i | i
COc1ccc(C(=O)N/N=C/c2sc3ccccc3c2O)cc1 | i | i | 27 | i | 51 | i
CCN(CC)S(=O)(=O)c1cccc(-c2n[nH]c(=S)n2/N=C/c2ccc(OC)cc2)c1 | i | i | i | i | i | nt
COC(=O)c1ccc(NS(=O)(=O)c2cc(-c3cc(C)no3)ccc2OC)cc1 | nt | nt | 63 | i | nt | 40
CCN1/C(=C/c2ccc3cc(C)ccc3[n+]2CC)Sc2cc(C)c(C)cc21 | 89 | 100 | 39 | i | 46 | 29
COc1ccc(C2=NOC(COc3ccc4c(C)cc(=O)oc4c3)C2)c(OC)c1 (stereo not drawn) | 70 | 78 | 60 | i | 73 | 56
Nc1nc(Nc2ccccc2F)nc(N2CCCC2)c1[N+](=O)[O-] | nt | nt | 23 | i | nt | 22
CC[n+]1c(/C=C/N(C)c2ccccc2)n(-c2ccccc2)c2ccc(-c3nc4ccccc4s3)cc21 | nt | nt | 58 | i | nt | i
CCCNc1nc(-c2ccccc2)c(C(=O)OCC)cc1C#N | 58 | 59 | 46 | i | 82 | 75
O=C(COc1ccccc1-c1ccccc1)NN=C1CCCC1 | i | i | 53 | i | 82 | i
COc1cc2c(cc1OC)C(C)N(C(=O)c1nccnc1C(=O)O)CC2 (stereo not drawn) | i | i | i | i | nt | nt
Cc1cc(=O)oc2cc(OCCc3ccccc3)ccc12 | nt | nt | 44 | i | nt | 22
Cc1ccc(N=Nc2c(N)[nH]n3c(=O)cc(C)nc23)cc1 | i | i | 22 | i | i | i
O=C(Nc1ccc2nc3n(c(=O)c2c1)CCCCC3)c1cc([N+](=O)[O-])ccc1F | nt | nt | 62 | i | nt | i
COc1cc2[nH]c(=S)nc(NCc3ccc(Cl)cc3)c2cc1OC | nt | nt | 30 | i | nt | 42
CCOCCn1c(=O)c2c(nc3n2CC(C)CN3Cc2ccccc2)n(C)c1=O (stereo not drawn) | nt | nt | i | i | nt | nt
SMILES | BaF3 parental | Ba/F3 V617F tox | IEC-6 tox | KLF5 inhibitor | APP transl inh | IEC-6 tox confirm
CCOc1ccc(N(Cc2cc3ccc(C)cc3[nH]c2=O)S(=O)(=O)c2ccccc2)cc1 | nt | nt | 22 | i | nt | i
FC(F)(F)c1nc(N2CCCC2)ncc1-c1nnnn1-c1ccc(Cl)cc1 | i | i | i | i | i | nt
COc1ccc(C(=O)Nc2nnc(SCC(=O)NC3CC3)s2)cc1 | nt | nt | i | i | nt | nt
O=C(N/N=C/c1c(-c2ccccc2)[nH]c2ccccc12)c1cccnc1 | 55 | 64 | 58 | i | i | 23
O=c1oc(-c2ccccc2)cc(Cl)c1Cl | nt | nt | 31 | i | nt | i
COc1c(Cl)cnn(-c2ccc(C)cc2)c1=O | i | i | i | i | i | nt
Cc1cc(-c2ccc(C(C)C)c(S(=O)(=O)N3CCN(c4ccccc4)CC3)c2)on1 | nt | nt | 78 | i | nt | 53
COc1cc2c(cc1OC)CN(C(=O)/C=C/c1ccc([N+](=O)[O-])cc1)CC2 | nt | nt | i | i | nt | nt
Cc1ccc(-c2nc(Nc3ccc(O)cc3)c3ccccc3n2)cc1 | nt | nt | i | i | nt | nt
Cc1ccccc1C=Nc1ccccc1C(N)=O | i | i | 23 | i | i | i
CN(C)CCCN1C(=O)c2cccc3c([N+](=O)[O-])ccc(c23)C1=O | 79 | 95 | 39 | i | 80 | 27
Cn1c(=O)oc2cc(S(=O)(=O)NCc3ccc(F)cc3)ccc21 | nt | nt | i | i | nt | nt
COCCCNC(=S)NNC(=S)NCCCOC | i | i | 22 | i | nt | i
COc1ccc(-[n+]2c(C)cc(/C=C3\Sc4ccccc4N3C)cc2C)cc1 | 97 | 101 | 32 | i | 83 | 65
